Assay results from PubChem BioAssay (NCATS).
Several values for one entry are separate records, joined by “and”; a condition that tells them apart may be missing. Identical values can stand only once. Records with an inconclusive call do not appear. Activity calls are given as the source filed them. Unless noted, the call rests on the fitted dose curve; in most records, active means well fitted curve in either direction with a large enough effect (not every such curve was filed as active); inconclusive means small, poorly fitted or top-dose-only effect, or another doubt; inactive means flat fitted curve, though single readings scatter.

How the values were obtained:
[1] = Stat Signaling Pathway (AID 446); conditions: ME-180 (cervical carcinoma) SIE beta-lactamase reporter, IL-6 stimulated, 5 h; at 38 µM (top of the series) unless noted;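 further: ME-180 cervical cancer cells given 40 pM IL-6 alongside compound; SIE-controlled beta-lactamase reporter measured as 460/530 nm FRET emission ratio; on the % scale 0 is the no-effect control and ±100 the full control effect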
Summary of the method: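 Emission at 460 and 530 nm (excitation 405 nm) reports SIE-controlled beta-lactamase in ME-180 cells. Cells received compound with 40 pM IL-6 for 5 hrs at 37 C; data scaled between 300 pM IL-6 and 125 nM JAK-inhibitor controls.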

[2] = target: Glucocorticoid receptor (Homo sapiens) (UniProt P04150); assay: GR-GFP Redistribution (AID 450;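 active means compounds whose dose series gives a full or clear partial fitted curve of increased nuclear translocation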; further: potency means the concentration at half of the fitted maximal effect); conditions: U2OS GR-GFP nuclear translocation, laser cytometry, 2 h
[3] = target: Glucocorticoid receptor (Homo sapiens) (UniProt P04150); assay: GR-EFC Redistribution (AID 451; calls by dose curve; further: potency means the concentration at half of the fitted maximal effect); conditions: CHO-K1 GR-EFC translocation, beta-gal luminescence, 2 h
Summary of the method: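 CHO-K1 cells stably expressing nuclear-localized β-gal enzyme acceptor and GR fused C-terminally to the enzyme donor fragment; ligand-driven nuclear translocation restores β-gal by complementation. Compounds titrated up to 46 uM final, 2 h at 37 °C; luminescence read.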

[4] = target: Mitogen-activated protein kinase 10 (Mus musculus) (UniProt Q61831); assay: JNK3 AlphaScreen Assay (AID 530);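 further: kinase came from lysate of stimulated human HepG2 cells; signal reports phosphorylation of biotinylated GST-cJun 1-79 at Ser73 with 10 µM ATP; on the % scale 0 is the no-effect control and ±100 the full control effect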
Summary of the method: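 Biotinylated GST-cJun(1-79) served as substrate for JNK3 in HepG2 lysates stimulated with IL-1beta and TNF-alpha. ATP was 10 uM final, pH 7.6. Ser73 phosphorylation was quantified by AlphaScreen (680 nm excitation).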

[5] = target: 3',5'-cyclic-AMP phosphodiesterase 4B (Homo sapiens) (UniProt Q07343); assay: qHTS Assay for Inhibitors of PDE-IV (AID 607; active means well fitted activation curve with a large enough effect in the main read-out, with a control signal flat, not every such curve was filed as active; further: % of control where 0% means no effect)
Summary of the method: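 The readout is membrane depolarisation from a cAMP-sensing CNG channel, detected with a potential dye at ex 535/em 590. Cells were HEK293-derived (endogenous PDE-IV) at 1000 cells/well, titrated up to 22.9 uM final.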

[6] = Cell Viability - N2a (AID 540; active means well fitted curve in the direction sought with a large enough effect; an effect the other way counts as inactive or inconclusive;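 further: cells exposed to compound for 40 h at 37 °C; plate controls were DMSO alone for no effect and tamoxifen control for full effect; nearly all actives have a fitted effect of over 45% in size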)
Summary of the method: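 In this qHTS cytotoxicity screen, ATP-dependent luciferase luminescence reports viable N2a cells after a 40 hr compound exposure in complete culture medium. Potencies are AC50 values from standard Hill equation fits.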

[7] = Cell Viability - NIH 3T3 (AID 541; active means well fitted curve in the direction sought with a large enough effect; an effect the other way counts as inactive or inconclusive;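 further: cells exposed to compound for 40 hours; plate controls were DMSO alone for no effect and tamoxifen positive control for full effect; nearly all actives have a fitted effect of over 25% in size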)
Summary of the method: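 In this cytotoxicity screen, acute toxicity is scored as an ATP drop measured by CellTiter-Glo in NIH 3T3 fibroblasts following a 40 hr, 37 °C incubation with compound.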

[8] = Cell Viability - HUV-EC-C (AID 542; active means well fitted curve in the direction sought with a large enough effect; an effect the other way counts as inactive or inconclusive;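 further: cells exposed to compound for 40 hours; on the % scale 0 is the no-effect control and ±100 the full control effect; nearly all actives have a fitted effect of over 35% in size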)
Summary of the method: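 Concentration-dependent ATP loss in HUV-EC-C cells is the measure. Exposure lasts 40 hr at 37 °C; luminescence follows CellTiter-Glo addition, and Hill fits give AC50.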

[9] = Cell Viability - H-4-II-E (AID 543; active means well fitted curve in the direction sought with a large enough effect; an effect the other way counts as inactive or inconclusive;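 further: cells exposed to compound for 40 hours; on the % scale 0 is the no-effect control and ±100 the full control effect; nearly all actives have a fitted effect of over 35% in size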)
Summary of the method: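 AC50 from Hill-modelled qHTS concentration-response curves. H-4-II-E rat hepatoma cells in complete medium, 40 hr exposure at 37 °C, viability by CellTiter-Glo ATP luminescence.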

[10] = Cell Viability - SH-SY5Y (AID 544; active means well fitted curve in the direction sought with a large enough effect; an effect the other way counts as inactive or inconclusive;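 further: cells exposed to compound for 40 hours; 0% = DMSO alone and -100% = 100 µM tamoxifen; nearly all actives have a fitted effect of over 55% in size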)
Summary of the method: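 Quantitative HTS in SH-SY5Y neuroblastoma cells, 40 hr treatment at 37 °C, ATP content by luciferase luminescence; AC50 from Hill fits.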

[11] = Cell Viability - Renal Proximal Tubule (AID 545; active means well fitted curve in the direction sought with a large enough effect; an effect the other way counts as inactive or inconclusive;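 further: cells exposed to compound for 40 hours; 0% = DMSO only and -100% = 100 µM tamoxifen; nearly all actives have a fitted effect of over 40% in size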)
Summary of the method: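 Cytotoxicity is scored as a concentration-dependent drop in cellular ATP in primary rat renal proximal tubule cells exposed for 40 hr. AC50 derives from Hill modelling.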

[12] = Cell Viability - Mesenchymal (AID 546; active means well fitted curve in the direction sought with a large enough effect; an effect the other way counts as inactive or inconclusive;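 further: cells exposed to compound for 40 hours before reading; 0% = DMSO only and -100% = 100 µM tamoxifen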)
Summary of the method: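 In this qHTS cytotoxicity format, glomerulus-derived human mesenchymal kidney cells received compound for 40 hr, then luciferase-based ATP quantitation. Concentration-response data were fitted with the Hill equation.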

[13] = Cellular Toxicity (caspase-3) HepG2 (AID 654; active means well fitted curve in the direction sought with a large enough effect; an effect the other way counts as inactive or inconclusive;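 further: cells exposed to compound for 16 hours before reading; 0% = DMSO alone and 100% = caspase signal from 100 µM tamoxifen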)
Summary of the method: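 Concentration-response AC50 values reflect caspase-3/7 induction in HepG2 cells after 16 hours of compound exposure, quantified by luminescence from liberated aminoluciferin and referenced to 100 uM tamoxifen as full stimulation.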

[14] = Cellular Toxicity (caspase-3) Jurkat (AID 655; active means well fitted curve in the direction sought with a large enough effect; an effect the other way counts as inactive or inconclusive;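 further: cells exposed to compound for 16 h at 37 °C before reading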)
Summary of the method: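 Caspase 3/7 activation is scored as increased luminescence in Jurkat cells cultured with compound for 16 hours in complete medium. AC50 values come from Hill fits of qHTS concentration-response data normalized to DMSO and 100 uM tamoxifen controls.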

[15] = Cellular Toxicity (caspase-3) HUV-EC-C (AID 656; active means well fitted curve in the direction sought with a large enough effect; an effect the other way counts as inactive or inconclusive;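 further: 0% = DMSO basal and 100% = 100 µM tamoxifen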)
Summary of the method: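 Read-out: luminescence proportional to caspase 3/7 activity, measured 20 min after adding Caspase-Glo 3/7 reagent. Cells (HUV-EC-C) had received compound for 16 hr at 37°C. Increases relative to DMSO and 100 uM tamoxifen gave concentration-response AC50 values.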

[16] = Cellular Toxicity (caspase-3) SHSY5Y (AID 657; active means well fitted curve in the direction sought with a large enough effect; an effect the other way counts as inactive or inconclusive)
Summary of the method: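 Cells plated and incubated 5 h at 37 °C, dosed over a concentration range, incubated 16 h, then given Caspase-Glo 3/7 reagent for 1 h at room temperature before luminescence reading. Staurosporine (10 uM) defined full stimulation.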

[17] = Cellular Toxicity (caspase-3) BJ (AID 658; active means well fitted curve in the direction sought with a large enough effect; an effect the other way counts as inactive or inconclusive;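 further: 0% = DMSO basal and 100% = 10 µM staurosporine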)
Summary of the method: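 Plated BJ cells (1000/well) rested 5 hr, received compound for 16 hr at 37 °C, then Caspase-Glo 3/7 reagent for 1 hr at room temperature before luminescence reading.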

[18] = Cellular Toxicity (caspase-3) MRC-5 (AID 659; active means well fitted curve in the direction sought with a large enough effect; an effect the other way counts as inactive or inconclusive;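 further: 0% = DMSO basal and 100% = 10 µM staurosporine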)
Summary of the method: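 Apoptosis readout in MRC-5 cells: luciferase light generated after caspase 3/7 cleaves a peptide-aminoluciferin substrate, measured post 16 hr compound incubation at 37 °C.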

[19] = Cellular Toxicity (caspase-3) Mesangial (AID 660; active means well fitted curve in the direction sought with a large enough effect; an effect the other way counts as inactive or inconclusive;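 further: cells exposed to compound for 16 h before the caspase read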)
Summary of the method: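 AC50 values come from Hill-equation fits of caspase 3/7 activation, measured as Caspase-Glo luminescence in human glomerular mesangial cells exposed to compound for 16 h at 37 °C; 100% set by 100 uM tamoxifen.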

[20] = Cellular Toxicity (caspase-3) SK-N-SH (AID 661; active means well fitted curve in the direction sought with a large enough effect; an effect the other way counts as inactive or inconclusive;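 further: 0% = DMSO basal and 100% = 10 µM staurosporine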)
Summary of the method: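 Apoptosis readout in SK-N-SH neuroblastoma: Caspase-Glo 3/7 luminescence following 16 hr treatment in complete culture medium. Normalization used DMSO and 10 uM staurosporine controls.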

3',5'-cyclic-AMP phosphodiesterase 4B (Homo sapiens), sequence (Q07343 whole entry, looked up): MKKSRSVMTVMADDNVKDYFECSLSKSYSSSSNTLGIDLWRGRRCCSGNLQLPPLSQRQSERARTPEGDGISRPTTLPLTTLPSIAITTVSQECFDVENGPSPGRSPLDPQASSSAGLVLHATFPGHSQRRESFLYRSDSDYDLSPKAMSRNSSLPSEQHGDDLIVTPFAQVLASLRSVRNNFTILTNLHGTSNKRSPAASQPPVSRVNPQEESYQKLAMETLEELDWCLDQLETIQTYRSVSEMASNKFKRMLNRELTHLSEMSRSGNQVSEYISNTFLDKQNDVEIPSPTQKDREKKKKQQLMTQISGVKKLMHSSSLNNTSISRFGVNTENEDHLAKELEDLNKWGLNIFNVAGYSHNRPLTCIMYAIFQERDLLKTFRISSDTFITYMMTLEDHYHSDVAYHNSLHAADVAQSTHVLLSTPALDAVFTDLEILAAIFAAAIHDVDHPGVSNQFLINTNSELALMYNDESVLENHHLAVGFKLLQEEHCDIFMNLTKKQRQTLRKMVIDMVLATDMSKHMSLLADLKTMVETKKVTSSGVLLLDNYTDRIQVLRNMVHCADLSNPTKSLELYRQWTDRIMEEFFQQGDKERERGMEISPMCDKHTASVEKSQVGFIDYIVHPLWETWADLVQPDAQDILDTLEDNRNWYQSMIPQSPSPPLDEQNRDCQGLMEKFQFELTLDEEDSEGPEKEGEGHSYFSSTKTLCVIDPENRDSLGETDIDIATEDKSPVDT
Glucocorticoid receptor (Homo sapiens), sequence (P04150 whole entry, looked up, the tested form may be a part): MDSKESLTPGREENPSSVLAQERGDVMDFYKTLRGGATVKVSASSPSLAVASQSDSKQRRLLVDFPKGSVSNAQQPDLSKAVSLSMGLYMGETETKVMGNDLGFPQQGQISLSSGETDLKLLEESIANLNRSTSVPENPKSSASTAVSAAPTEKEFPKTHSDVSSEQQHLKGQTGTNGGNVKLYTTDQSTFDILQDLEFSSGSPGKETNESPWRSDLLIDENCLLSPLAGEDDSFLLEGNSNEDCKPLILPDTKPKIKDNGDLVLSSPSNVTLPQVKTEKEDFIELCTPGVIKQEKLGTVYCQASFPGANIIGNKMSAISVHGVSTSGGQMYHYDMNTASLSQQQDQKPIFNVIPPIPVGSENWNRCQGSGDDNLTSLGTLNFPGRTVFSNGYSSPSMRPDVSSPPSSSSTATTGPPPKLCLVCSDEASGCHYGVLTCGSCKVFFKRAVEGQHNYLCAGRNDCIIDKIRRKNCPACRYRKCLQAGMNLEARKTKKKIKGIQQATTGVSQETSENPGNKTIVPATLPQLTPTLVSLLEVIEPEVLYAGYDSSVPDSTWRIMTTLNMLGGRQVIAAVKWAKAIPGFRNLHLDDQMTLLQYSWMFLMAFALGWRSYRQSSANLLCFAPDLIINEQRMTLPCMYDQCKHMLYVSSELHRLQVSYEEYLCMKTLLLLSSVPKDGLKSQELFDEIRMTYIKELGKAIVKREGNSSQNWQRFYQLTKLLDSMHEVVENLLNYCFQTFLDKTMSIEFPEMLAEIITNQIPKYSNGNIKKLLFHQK

C#CCn1c(=O)c2c(ncn2C)n(C)c1=O
inactive: activity, negative = inhibition [1] 16.8% | Potency [2] > 46 µM | Potency [3] > 46 µM | outcome [4]

COc1ccc(-c2ccc(N)[n+](CCCC(=O)O)n2)cc1
inactive: activity, negative = inhibition [1] 5.04% [at 17.2 µM] | Potency [2] > 46 µM and > 20.6 µM | Potency [3] > 46 µM and > 20.6 µM | outcome [4] | Potency [5]

O=C(O)c1cc(=O)cc(C(=O)O)[nH]1
inactive: activity, negative = inhibition [1] 10.8% | Potency [2] > 46 µM | Potency [3] > 46 µM | outcome [4] | Potency [5]

COc1ccc(CCN(C)CCc2ccc(OC)c(OC)c2)cc1OC
inactive: activity, negative = inhibition [1] -14.4% | Potency [2] > 46 µM | Potency [3] > 46 µM | outcome [4]

O=C(N[C@@H](Cc1ccccc1)C(=O)CCl)OCc1ccccc1
inactive: Potency [2] > 46 µM | Potency [3] > 46 µM | outcome [4] | Potency [5]
active: activity, negative = inhibition [1] -59.3%

CCN(CC)CCOC(=O)c1cc(Cl)c(N)cc1OC
inactive: activity, negative = inhibition [1] -0.802% | Potency [2] > 46 µM | Potency [3] > 46 µM | outcome [4] | Potency [5]

CCC(=O)N1CCN(C(=O)c2ccccc2)CC1
inactive: activity, negative = inhibition [1] 2.58% | Potency [2] > 46 µM | Potency [3] > 46 µM | outcome [4] | Potency [5]

O=c1[nH]c(=S)[nH]c(-c2ccccc2)c1Cc1c(O)ccc2ccccc12
inactive: activity, negative = inhibition [1] -12.5% [at 7.69 µM] | Potency [2] > 46 µM | Potency [3] > 9.22 µM | activity change, negative = inhibition [4] 0.827% [at 11.4 µM]

CCCn1c(=O)c2[nH]c(-c3ccc(S(=O)(=O)O)cc3)nc2n(CCC)c1=O
inactive: activity, negative = inhibition [1] 42.3% | Potency [2] > 46 µM | Potency [3] > 46 µM | outcome [4] | Potency [5]

C=CC[C@H](N)C(=O)O
inactive: activity, negative = inhibition [1] 7.83% | Potency [2] > 46 µM | Potency [3] > 46 µM | outcome [4] | Potency [5]

N[C@@H](Cc1c[nH]c2ccccc12)C(=O)O
inactive: activity, negative = inhibition [1] -9.87% | Potency [2] > 46 µM | Potency [3] > 46 µM | outcome [4]

NC(=O)c1ccccc1
inactive: activity, negative = inhibition [1] -35.6% | Potency [2] > 46 µM | Potency [3] > 46 µM | outcome [4] | outcome [6] | outcome [7] | outcome [8] | outcome [9] | outcome [10] | outcome [11] | outcome [12] | outcome [13] | outcome [14] | outcome [15] | outcome [16] | outcome [17] | outcome [18] | outcome [19] | outcome [20]

C[N+](C)(C)CC=O
inactive: activity, negative = inhibition [1] 17.9% | Potency [2] > 46 µM | Potency [3] > 46 µM | outcome [4]

O=C(O)c1cc2cc(F)ccc2[nH]1
inactive: activity, negative = inhibition [1] -0.809% [at 17.2 µM] | Potency [2] > 46 µM and > 20.6 µM | Potency [3] > 46 µM | outcome [4] | Potency [5]

CNC(=O)c1cc2c(cn1)[nH]c1ccccc12
inactive: activity, negative = inhibition [1] 31.1% | Potency [2] > 46 µM | Potency [3] > 46 µM | outcome [4] | Potency [5]

Cn1c(=O)[nH]c2ncn(C)c2c1=O
inactive: activity, negative = inhibition [1] 3.46% | Potency [2] > 46 µM | Potency [3] > 46 µM | outcome [4] | Potency [5]

c1ccc(CN2CCC3(CCCc4ccccc43)CC2)cc1
inactive: activity, negative = inhibition [1] -10.2% | Potency [2] > 46 µM | Potency [3] > 46 µM | outcome [4] | Potency [5]

S=C(S)N1CCCC1
inactive: activity, negative = inhibition [1] 7.91% | Potency [2] > 46 µM | Potency [3] > 46 µM | outcome [4] | Potency [5]

Oc1ccc(Cn2cc[nH]c2=S)cc1
inactive: activity, negative = inhibition [1] 25% | Potency [2] > 46 µM | Potency [3] > 46 µM | outcome [4] | Potency [5]

c1ccc2nc(C3=NCCN3)ccc2c1
inactive: activity, negative = inhibition [1] 0.247% | Potency [2] > 46 µM | Potency [3] > 46 µM | outcome [4] | Potency [5]

NC(N)=NC(N)=Nc1cccc(Cl)c1
inactive: activity, negative = inhibition [1] 15.9% | Potency [2] > 46 µM | Potency [3] > 46 µM | outcome [4] | Potency [5]

N=C(N)c1ccc(OCCCCCOc2ccc(C(=N)N)cc2)cc1 (tested in a mixture with another compound)
inactive: activity, negative = inhibition [1] -3.59% | Potency [2] > 46 µM | Potency [3] > 46 µM | outcome [4] | Potency [5]

CC[N+](CC)(CC)CC(=O)Nc1c(C)cccc1C
inactive: activity, negative = inhibition [1] -19.8% | Potency [2] > 46 µM | Potency [3] > 46 µM | outcome [4] | Potency [5]

O=C(O)C1=CCNCC1
inactive: activity, negative = inhibition [1] 16.7% | Potency [2] > 46 µM | Potency [3] > 46 µM | outcome [4] | Potency [5]

CCSC(=N)N
inactive: activity, negative = inhibition [1] 9.06% | Potency [2] > 46 µM | Potency [3] > 46 µM | outcome [4] | Potency [5]

Cc1ccc2c(c1)C(N1CCN(C)CC1)=Nc1cccnc1N2
inactive: activity, negative = inhibition [1] 0.822% | Potency [2] > 46 µM | Potency [3] > 46 µM | outcome [4] | Potency [5]
